# PubChem BioAssay (Tox21)
# Results filed as inconclusive are left out. A number with no mark means an inactive call. Calls follow the shape of the dose curve; as a rule, active = well fitted inhibition curve with a large enough effect in the signal ratio in the repeat runs (not every such curve was filed as active); inconclusive = weak or mixed curves, or effect the other way; inactive = no such curve, though single readings can be large or run the other way; the % refers to the signal ratio.
# Biological target: Vitamin D3 receptor (Homo sapiens) (UniProt P11473)
# Sequence (P11473 whole entry, looked up): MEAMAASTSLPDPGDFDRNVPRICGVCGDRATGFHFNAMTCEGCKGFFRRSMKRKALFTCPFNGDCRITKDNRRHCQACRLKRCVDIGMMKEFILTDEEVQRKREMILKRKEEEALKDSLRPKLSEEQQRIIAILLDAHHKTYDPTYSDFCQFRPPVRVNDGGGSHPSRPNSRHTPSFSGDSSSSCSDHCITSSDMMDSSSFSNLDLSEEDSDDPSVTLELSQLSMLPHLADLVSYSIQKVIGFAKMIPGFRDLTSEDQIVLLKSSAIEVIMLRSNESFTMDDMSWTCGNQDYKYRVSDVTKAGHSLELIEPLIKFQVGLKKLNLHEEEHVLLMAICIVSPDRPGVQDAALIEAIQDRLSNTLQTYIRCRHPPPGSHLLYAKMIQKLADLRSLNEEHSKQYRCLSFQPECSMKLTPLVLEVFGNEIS
# Assay: qHTS assay to identify small molecule antagonists of the vitamin D receptor (VDR) signaling pathway (AID 743223)
# Settings: VDR-UAS-bla HEK293T, beta-lactamase FRET ratio, 16 h; series mostly up to 61 µM; activity change, negative = inhibition: at the top concentration
# From the text: U.S. Tox21 Program National Center for Advancing Translational Sciences [NCATS] NIH Chemical Genomics Center [NCGC] U.S. Environmental Protection Agency [EPA] National Institutes of Environmental Health Sciences [NIEHS] National Toxicology Program [NTP] U.S. Food and Drug Administration [FDA] Tox21 Assay Overview: The vitamin D receptor (VDR), a member of nuclear hormone receptor superfamily, plays a critical role in calcium homeostasis and bone metabolism. It is also involved in cell differentiation and growth, and thrombogenicity.
# Tox21 Assay Protocol Summary: VDR-bla cells were dispensed at 2,000 cells/5 uL of assay medium per well into black wall/clear-bottom 1536-well plates using a Multidrop Combi (Thermo Fisher Scientific, Waltham, MA) dispenser. After the assay plates were incubated at a 37C and 5% CO2 for 4 h, 23 nL of compounds dissolved in DMSO, positive controls or DMSO only was transferred to the assay plate by a Pintool station (Kalypsys, San Diego, CA), followed by addition of 1 uL of 1alpha, 25-Dihydroxy Vitamin D3 (3 nM, final concentration in the wells) using a Bioraptr Flying Reagent Dispenser (FRD) workstation (Beckman Coulter, Indianapolis, IN). The plates were incubated at 37C and 5% CO2 for 16 h, and then 1 uL of LiveBLAzerTM B/G FRET substrate was added using a Bioraptr FRD. The plates were incubated at room temperature for 2 h and fluorescence intensity was measured by an Envision plate reader (PerkinElmer, Shelton, CT).
# % is scaled to controls: 0 for no effect and ±100 for the full control effect.
row,SMILES,"activity change, negative = inhibition"
1,CC(C)NCC(O)COc1ccc(CC(N)=O)cc1 (stereo not given),3.46%
2,C[Si](C)O[Si](C)(C)O[Si](C)(C)O[Si](C)C,13.4%
3,Nc1ccc(C(=O)Nc2ccccc2N)cc1,-8.22%
4,CCCCCCCCCO,-5.24%
5,CC(C)(C)C1CCCCC1O (stereo not given),-21.7%
6,O=C(CCN1CCN2CCCC2C1)N1c2ccccc2Sc2ccc(Cl)cc21 (stereo not given),-1.12% [at 28.5 µM]
7,COCCOCCOCCOCCOC,9.96%
8,CCCCCCCCCC(=O)OCC,-0.76%
9,CCCc1ccccc1,4.83%
10,C=C(C)C(=O)OC(C)C,12.3%
11,COc1ccc(C(C)=O)cc1,-4.98% [at 78.8 µM]
12,CC(C)(C)c1cc(O)c(C(C)(C)C)cc1O,-26.6%
13,CC(=O)OCCc1ccccc1,-12.5%
14,O=C(O)Cc1sc(-c2ccccc2)nc1-c1ccc(Cl)cc1,13.1%
15,O=C(O)COC(=O)Cc1ccccc1Nc1c(Cl)cccc1Cl,4.45%
16,O=C(Cl)c1c(Cl)cccc1Cl,-10.5% [at 78.8 µM]
17,CCCCOC(O)CC (stereo not given),15.1%
18,CC1(C)CCC(C)(C)c2cc(NC(=O)c3ccc(C(=O)O)cc3)ccc21,10.7%
19,CC(C)(C)c1ccc(S)cc1,-10.8%
20,CC(C)NCC(O)c1cc(O)cc(O)c1 (stereo not given),11.5%

row,SMILES,"activity change, negative = inhibition"
1,Cc1ccc(C(N)=O)cc1N,4.46%
2,C1=Cc2ccccc2C1,-10.3%
3,CCCCCC(CO)CCC (stereo not given),15%
4,O=C(O)c1cn(C2CC2)c2cc(Cl)c(F)cc2c1=O,17.4%
5,Cc1ccc(C(=O)C(C)CN2CCCCC2)cc1 (stereo not given),-4.16%
6,CCCC(=O)OCC,-12%
7,COc1ccc(OC)c(OC)c1,-3.04%
8,NC(N)=N/N=C/c1c(Cl)cccc1Cl,1.51%
9,CC[C@H](C)[C@H](N)C(=O)O,0.845%
10,CCc1nn(C2CCCCC2)c2cc(C3(C#N)CCC(C(=O)O)CC3)ccc12 (stereo not given),-16.1%
11,c1ccc(-c2nc[nH]c2-c2ccccc2)cc1,-13.6%
12,CCCCCc1ccc(N)cc1,7.52%
13,CCCCCCCCCC=O,27.2%
14,Cc1ccc2c(ccc3ccccc32)c1,-8.72% [at 78.8 µM]
15,CC(C)CCCC(C)CCO (stereo not given),-3.96%
16,CC(C)(Oc1ccc(Cl)cc1)C(=O)OCCCOC(=O)C(C)(C)Oc1ccc(Cl)cc1,-4.26%
17,CCCCCCc1ccc(N)cc1,-4.16%
18,CC[C@@H]1C[C@H](N(Cc2cc(C(F)(F)F)cc(C(F)(F)F)c2)C(C)=O)c2cc(C(F)(F)F)ccc2N1C(=O)OC(C)C,-1.96%
19,CCN(CCO)CCCC(C)Nc1ccnc2cc(Cl)ccc12 (stereo not given),-3.93% [at 6.95 µM]
20,Cc1ccccn1,-11.1%
